# The list is not random: actives were taken first. Their share in the collection is about 8.3%.
# Chronic BCR inh: inhibitors of chronic active B-cell receptor signaling; ABC-DLBCL IkBa-CBG/CBR reporter, luminescence ratio, 4 h; Potency, µM (titrated, usually from 46.1 µM), hits mostly inhibitors; 340,000 tested, 0.05% active; AID 493014; active = well fitted inhibition curve with a large enough effect in the signal ratio, with a control signal flat, not every such curve was filed as active; inconclusive = small, poorly fitted or top-dose-only effect, or effect the other way, or a change in a side signal; the % refers to the signal ratio
#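 Compounds up to 46 uM were incubated four hours with TMD8 cells whose green CBG68 luciferase is fused to IkappaBalpha; red CBR luminescence normalised the signal, and concentration-effect curves were fitted to fusion, red and ratio data.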
# Giardia killer: kills Giardia lamblia; 340,000 tested, 0.15% active; activity change, % at 7.66 µM, hits read low; Giardia lamblia trophozoite viability; in the data active = activity change below about -80%; inconclusive = between about -30% and that limit;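 also: parasites exposed to compound for two days anaerobically before the ATP read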
#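 ATP-content bioluminescence gauges trophozoite survival. Cells (100/well) receive compound and incubate anaerobically for 48 hrs at 37 deg C; detection reagent follows for 15-30 min at room temperature.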
# SW480 rereplic: induces DNA re-replication in SW480 colon adenocarcinoma cells. Potency, µM (titrated, usually from 46.1 µM), hits mostly activators. 340,000 tested, 1.8% active. SW480 DNA re-replication, Hoechst DNA content imaging, 48 h. AID 624297; also: nearly all actives have a fitted effect of over 55% in size
#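 Hoechst fluorescence of nuclei (405 nm excitation, 500-530 nm emission) measured by plate-scanning imager after 48 hr compound exposure at 37 C; re-replication scored as increased number of nuclei with elevated intensity.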
# RORgamma inh: blocks mouse ROR gamma transcriptional activity. Drosophila S2 Gal4-RORgamma UAS-luciferase reporter, 20 h. Potency, µM (highest dose often 53.6 µM), most hits filed as inhibitors. 310,000 tested, 5.4% active; also: nearly all actives have a fitted effect of over 60% in size
# Target sequence (P51450 whole entry, looked up, the tested form may be a part): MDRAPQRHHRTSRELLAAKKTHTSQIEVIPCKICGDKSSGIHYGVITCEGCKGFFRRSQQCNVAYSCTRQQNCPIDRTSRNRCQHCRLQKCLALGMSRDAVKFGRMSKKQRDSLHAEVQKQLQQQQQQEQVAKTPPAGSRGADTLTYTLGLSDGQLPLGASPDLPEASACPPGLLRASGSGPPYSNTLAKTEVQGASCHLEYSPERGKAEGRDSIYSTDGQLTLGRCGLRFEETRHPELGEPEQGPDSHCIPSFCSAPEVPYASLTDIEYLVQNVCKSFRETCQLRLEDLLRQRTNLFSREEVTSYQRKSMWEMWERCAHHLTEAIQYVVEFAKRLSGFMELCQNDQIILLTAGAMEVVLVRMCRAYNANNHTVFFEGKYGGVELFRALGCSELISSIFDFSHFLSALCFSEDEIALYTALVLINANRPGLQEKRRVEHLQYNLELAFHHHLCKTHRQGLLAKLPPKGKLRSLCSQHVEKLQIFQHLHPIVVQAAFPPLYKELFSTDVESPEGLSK
#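 Compounds are pin-transferred onto Drosophila Schneider cells expressing a copper-inducible Gal4–ROR gamma transactivation domain fusion. After 1 hr, copper sulfate is added to 700 uM final; luciferase is read 20 hr later.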
# MCF10A rereplic: DNA re-replication induction in MCF 10a cells; MCF 10A DNA re-replication, Hoechst nuclear intensity, 48 h; Potency, µM (doses to about 46.1 µM), actives largely listed as activators; 350,000 tested, 2.9% active; also: nearly all actives have a fitted effect of over 50% in size
# VP16 counter: counter-screen for ROR gamma inhibitors: Gal4-VP16 reporter | Drosophila S2 Gal4-VP16 UAS-luciferase, luminescence, 20 h | Potency, µM (series often up to 53.6 µM), actives largely listed as inhibitors | 310,000 tested, 3.5% active;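 also: Gal4-VP16 expression switched on by copper sulfate through the metallothionein promoter; nearly all actives have a fitted effect of over 50% in size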
# Numbers stand for hits; n = inactive; u = inconclusive; x = no result shown; [ ] = dose if it differs, or a comment. Unless noted, calls follow the shape of the dose curve; as a rule, active = well fitted curve in the direction sought with a large enough effect; inconclusive = small, poorly fitted or top-dose-only effect, or another doubt; inactive = no such curve, though single readings can be large; an effect the other way counts as inactive or inconclusive.
SMILES,Chronic BCR inh,Giardia killer,SW480 rereplic,RORgamma inh,MCF10A rereplic,VP16 counter
CCOc1ccc(C(=O)NC(=S)Nc2ccccc2OC)cc1[N+](=O)[O-],u,n,n,7.08µM,n,u
CCN1CCN(c2ccccc2NC(=O)C(C)Oc2ccc(C(C)=O)cc2)CC1 (stereo not drawn),n,n,n,x,n,x
COc1ccc(-c2n[nH]c(=S)n2CC(C)C)cc1,n,n,n,10µM,n,u
Clc1ccc(SCc2csc(N3CCOCC3)n2)cc1,u,n,n,n,n,n
Cc1ccc(NC(=S)NC(=O)c2ccc(F)cc2)cc1S(=O)(=O)Nc1cccc(Cl)c1,u,n,3.66µM,n,2.59µM,n
CN1Cc2sc(NC(=S)NC(=O)c3ccccc3)c(C#N)c2CC1(C)C,u,n,n,3.2µM,u,u
S=C(NCc1cccs1)Nc1cccc(Cl)c1,u,n,u,20µM,n,u
CCOc1cc(NC(=S)NCC2CCCO2)c(OCC)cc1NC(=O)c1ccc(F)cc1 (stereo not drawn),u,n,n,u,n,u
O=C(CCc1nnc(CCCCc2ccccc2)o1)N1CCCCC1CCO (stereo not drawn),n,n,n,n,n,n
O=C(CSc1ccc(Cl)cc1)c1ccco1,n,n,n,n,n,u
COC(=O)/C(=C1/Oc2ccc(C(C)(C)C)cc2S1)C(F)(F)F,n,n,n,n,n,n
CCOc1ccc(NC(=S)Nc2ccc(OC(F)(F)F)cc2)cc1,n,n,n,u,n,u
O=C(NC(=S)Nc1cccnc1Cl)c1ccc(Cl)cc1,u,n,n,8.9µM,n,u
COc1ccccc1CCC(=O)OCC(=O)Nc1ccc2[nH]c(=O)[nH]c2c1,n,n,n,x,n,x
Cc1ccnc(NC(=O)/C=C/c2cccs2)c1,u,u,u,8.9µM,u,13µM
CCCCn1nc(NC(=O)COC)c2cc3cc(OC)ccc3nc21,u,n,14.6µM,n,n,n
COc1cc(C2C(C(=O)Nc3ccccc3C)=C(C)Nc3nc(SCc4cc(C)ccc4C)nn32)ccc1O (stereo not drawn),u,n,x,x,x,x
Cc1nc(C(=O)NNC(=O)c2ccccc2)c(C(F)(F)F)o1,n,n,n,11µM,n,n
CC(NC(=O)/C(=C/c1cccc([N+](=O)[O-])c1)NC(=O)c1ccco1)C(=O)O (stereo not drawn),n,n,n,n,n,n
CCOC(=O)c1cc(-c2cccs2)nc2c1c(C)nn2-c1ccccn1,n,n,n,1.8µM,u,7.1µM
CCN1c2ccccc2-c2nc3ccccc3n2C1c1ccncc1 (stereo not drawn),u,n,n,n,n,n
C=CCn1c(SCC(=O)Nc2cc(Cl)ccc2C(=O)O)nc2sc(C)c(C)c2c1=O,u,n,n,x,n,x
CCOc1cc(/C=C2/C(=O)ON=C2C)ccc1OCc1ccccc1,u,n,u,u,u,u
O=C(CSc1nc(-c2ccccc2)c(-c2ccccc2)[nH]1)NCc1ccco1,n,n,12µM,10µM,15µM,u
CCOC(=O)c1cnc2ccc(OCC)cc2c1NCc1cccnc1,u,n,n,n,23.1µM,n
SMILES,Chronic BCR inh,Giardia killer,SW480 rereplic,RORgamma inh,MCF10A rereplic,VP16 counter
Cc1cc(NCCCN2CCOCC2)n2nc(C)c(-c3ccccc3)c2n1,n,n,n,n,n,n
CC1CCc2c(sc(NC(=O)c3c([N+](=O)[O-])cnn3C)c2C(N)=O)C1 (stereo not drawn),n,n,n,n,n,n
Cc1ccc(C)c(NC(=S)NCc2cccn2C)c1,n,x,x,10µM,x,11µM
CCNC(=S)Nc1ccc(OCC)cc1,n,n,n,13µM,n,u
COc1ccc(C=C(c2nc3ccccc3s2)c2nc3ccccc3s2)cc1O,u,n,u,n,13µM,n
COCCNC(=S)Nc1cc2oc3ccccc3c2cc1OC,n,n,u,5.6µM,n,7.1µM
O=C(Nc1ccc(Cl)c(S(=O)(=O)N2CCOCC2)c1)[C@@H]1CCCN1C(=O)c1cccs1,n,n,n,x,n,x
c1ccc(-c2noc(C34CC5CC(CC(C5)C3)C4)n2)cc1,u,n,n,u,11.6µM,n
Cc1ccc(NC(=O)CSc2nc3c(cc2C#N)C(=O)CCC3)cc1S(=O)(=O)N(C)C,n,n,n,n,u,n
O=C1CN(C(=O)COc2ccc([N+](=O)[O-])cc2Cl)c2ccccc2N1,n,u,n,x,n,x
Cn1c(SCc2ccon2)nc2ccccc2c1=O,n,n,14.6µM,n,8.2µM,n
CCCCc1ccc(NC(=S)NCCc2ccc(F)cc2)cc1,u,n,u,2.2µM,u,5.6µM
O=C(CSc1nccn1C1CCCC1)Nc1ccc(C(F)(F)F)cc1,n,x,x,x,x,x
CC(C)n1cc(/C=N/Nc2ccc(C(=O)O)cc2)c2ccccc21,u,n,n,0.0316µM,n,0.316µM
CC1CCCC(NC(=O)c2ccc3c(c2)NC(=O)CS3)C1C (stereo not drawn),u,n,n,n,n,n
CC1=NN(c2cccc(C(=O)O)c2)C(=O)/C1=C\C=C\c1ccco1,u,n,u,3.5µM,u,u
Fc1ccc(-c2nnn3c2nc(NCc2ccccc2)c2ccccc23)cc1,u,n,u,n,u,n
CN=C1C=CC(=C(c2ccc(N(C)C)cc2)c2ccc(N(C)C)cc2)C=C1,x,x,u,u,n,2.51µM
O=C(COC(=O)/C=C/c1cccc(C(F)(F)F)c1)NCc1cccs1,n,n,n,x,u,x
COc1ccc2c(c1)O[C@@H](c1cccc(C(F)(F)F)c1)[C@H](OC(=O)NCCOc1ccccc1)C2=O,x,x,x,n,x,n
S=c1[nH]ncn1/N=C/c1ccc(Br)cc1,u,n,n[9.22 µM],2.2µM,n,4µM
COC(=O)c1ccc(NC(=O)COc2ccc([N+](=O)[O-])cc2)cc1,n,n,n,n,n,10µM
Cn1c(CNc2ccc(Cl)cc2)nc2ccccc21,u,n,n,u,n,u
CC(C)NC(=S)NN=C1c2ccccc2-c2ccccc21,u,n,n,7.94µM,n,u
Cc1ccc(C(=O)NCCc2nnc3ccc(SCC(=O)NCc4ccc(F)cc4)nn23)cc1,n,n,u,n,n,n
COc1cc(OC)cc(C(=O)NC(=S)Nc2cc3oc4ccccc4c3cc2OC)c1,n,n,n,1.4µM,u,u
O=C(Nc1cccc(Cl)c1N1CCCC1)c1cc2ccccc2o1,u,n,n,n,21µM,n

# Bioassay records as filed in PubChem.
